Here are results for one sequence from article PMC7862700, “An all-to-all approach to the identification of sequence-specific readers for epigenetic DNA modifications on cytosine”.

Common to all, as to test: DAPPL (digital affinity profiling via proximity ligation, sequencing); 10 mM Tris-HCl pH 7.5, 50 mM NaCl, 1 mM DTT, 4% glycerol, room temperature, 30 min; GST-TFs on glutathione beads, 16-mer random dsDNA library, 0.1% formaldehyde crosslink after washing; high values mean tight binding
One experiment concerns the target T1, FLI1 (Homo sapiens, UniProt Q01543 1-452).
T1 sequence: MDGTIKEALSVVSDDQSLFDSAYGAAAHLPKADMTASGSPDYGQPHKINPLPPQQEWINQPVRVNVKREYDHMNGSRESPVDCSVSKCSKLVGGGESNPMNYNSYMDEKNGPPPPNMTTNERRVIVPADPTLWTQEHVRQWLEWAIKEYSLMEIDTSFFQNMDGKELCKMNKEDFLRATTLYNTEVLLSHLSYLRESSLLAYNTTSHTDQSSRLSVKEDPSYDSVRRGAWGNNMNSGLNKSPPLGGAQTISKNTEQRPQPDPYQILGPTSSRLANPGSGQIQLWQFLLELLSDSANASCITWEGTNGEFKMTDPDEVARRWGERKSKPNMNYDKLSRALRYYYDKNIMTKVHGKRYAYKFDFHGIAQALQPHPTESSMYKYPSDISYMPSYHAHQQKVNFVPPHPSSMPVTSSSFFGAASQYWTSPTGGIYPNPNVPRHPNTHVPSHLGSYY
As to conditions: protein: recombinant; tags: N-terminal GST; dsDNA, one strand shown. Summed up:
(§1)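 Pools of DNA-barcoded human transcription factors, expressed in yeast as GST fusions on glutathione beads and combined with a tag-only sample, were incubated with 200 nmole of a 16-mer random double-stranded DNA library. Incubation took 30 min at room temperature in Tris/NaCl/DTT/glycerol buffer and was followed by washing, 0.1% formaldehyde crosslinking, proximity ligation (BsaI/T4 ligase, 1 h, 37 °C), PCR amplification and sequencing on an Illumina NextSeq500. Binding signal is the ratio of a hexamer's read frequency for a factor to its frequency for the tag-only sample.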

The next experiment concerns the target T2, ELK1 (Homo sapiens, UniProt P19419 1-428).
T2 sequence: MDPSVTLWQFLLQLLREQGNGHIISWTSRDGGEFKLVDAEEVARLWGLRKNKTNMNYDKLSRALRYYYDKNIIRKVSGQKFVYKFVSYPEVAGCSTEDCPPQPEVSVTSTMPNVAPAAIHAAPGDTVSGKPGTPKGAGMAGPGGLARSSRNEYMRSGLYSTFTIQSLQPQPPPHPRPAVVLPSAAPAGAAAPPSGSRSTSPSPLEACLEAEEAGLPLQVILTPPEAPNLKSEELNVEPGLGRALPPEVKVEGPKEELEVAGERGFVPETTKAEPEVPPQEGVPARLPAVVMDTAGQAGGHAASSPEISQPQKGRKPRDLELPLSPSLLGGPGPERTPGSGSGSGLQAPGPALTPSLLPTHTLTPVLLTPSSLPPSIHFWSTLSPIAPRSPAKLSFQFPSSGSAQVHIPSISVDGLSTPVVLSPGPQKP
The note with it: protein: recombinant; tags: N-terminal GST; dsDNA, one strand shown. Summed up: as §1

A further experiment addresses T3, GABPA (Homo sapiens, UniProt Q06546 1-454).
T3 sequence: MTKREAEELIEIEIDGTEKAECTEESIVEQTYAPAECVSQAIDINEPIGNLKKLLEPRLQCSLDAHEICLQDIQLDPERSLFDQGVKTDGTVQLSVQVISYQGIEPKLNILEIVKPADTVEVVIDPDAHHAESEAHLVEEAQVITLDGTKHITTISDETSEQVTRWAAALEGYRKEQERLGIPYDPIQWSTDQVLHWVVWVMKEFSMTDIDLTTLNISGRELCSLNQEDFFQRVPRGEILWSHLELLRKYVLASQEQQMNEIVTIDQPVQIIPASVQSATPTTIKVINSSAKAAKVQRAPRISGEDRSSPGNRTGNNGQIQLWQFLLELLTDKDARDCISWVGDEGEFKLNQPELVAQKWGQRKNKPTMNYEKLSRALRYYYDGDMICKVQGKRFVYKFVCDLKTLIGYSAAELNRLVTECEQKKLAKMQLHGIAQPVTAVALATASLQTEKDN
As to conditions: protein: recombinant; tags: N-terminal GST; dsDNA, one strand shown. Summed up:
as §1

In another experiment the target is T4, ERG (Homo sapiens, UniProt P11308 1-479).
T4 sequence: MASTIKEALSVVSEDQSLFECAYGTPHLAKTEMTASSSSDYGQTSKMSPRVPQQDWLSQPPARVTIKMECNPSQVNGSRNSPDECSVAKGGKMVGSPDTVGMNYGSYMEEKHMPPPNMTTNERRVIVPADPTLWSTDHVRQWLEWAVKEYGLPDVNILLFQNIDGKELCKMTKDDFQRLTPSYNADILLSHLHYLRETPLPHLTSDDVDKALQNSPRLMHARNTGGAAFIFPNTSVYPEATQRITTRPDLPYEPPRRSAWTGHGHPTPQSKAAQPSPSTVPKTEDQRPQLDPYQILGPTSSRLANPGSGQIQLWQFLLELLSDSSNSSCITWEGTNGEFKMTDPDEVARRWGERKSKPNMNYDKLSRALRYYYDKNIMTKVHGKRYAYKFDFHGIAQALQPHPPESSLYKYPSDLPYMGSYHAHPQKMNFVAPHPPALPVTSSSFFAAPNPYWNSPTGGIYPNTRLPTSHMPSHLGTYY
The note with it: protein: recombinant; tags: N-terminal GST; dsDNA, one strand shown. Summed up: as §1

The target in the next experiment is ELF1 (Homo sapiens, UniProt P32519 1-619). As to conditions: protein: recombinant; tags: N-terminal GST; dsDNA, one strand shown. Summed up:
as §1

In another experiment the target is T5, EHF (Homo sapiens, UniProt Q9NZC4 1-300).
T5 sequence: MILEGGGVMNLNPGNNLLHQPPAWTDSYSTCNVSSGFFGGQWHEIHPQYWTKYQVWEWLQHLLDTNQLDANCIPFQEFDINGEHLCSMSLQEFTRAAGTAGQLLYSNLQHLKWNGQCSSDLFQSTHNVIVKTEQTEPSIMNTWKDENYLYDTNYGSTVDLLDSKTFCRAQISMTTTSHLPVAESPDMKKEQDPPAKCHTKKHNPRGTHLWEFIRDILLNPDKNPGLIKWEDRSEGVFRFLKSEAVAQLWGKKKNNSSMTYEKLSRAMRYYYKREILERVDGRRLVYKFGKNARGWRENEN
As to conditions: protein: recombinant; tags: N-terminal GST; dsDNA, one strand shown. Summed up:
as §1

For another experiment, the target named is SPI1 (Homo sapiens, UniProt P17947 1-270). The note with it: protein: recombinant; tags: N-terminal GST; dsDNA, one strand shown. Summed up: as §1
The target in the next experiment is SPIB (Homo sapiens, UniProt Q01892 1-262). The note with it: protein: recombinant; tags: N-terminal GST; dsDNA, one strand shown. Summed up: as §1
The next experiment has as its target T6, ELK3 (Homo sapiens, UniProt P41970 1-407).
T6 sequence: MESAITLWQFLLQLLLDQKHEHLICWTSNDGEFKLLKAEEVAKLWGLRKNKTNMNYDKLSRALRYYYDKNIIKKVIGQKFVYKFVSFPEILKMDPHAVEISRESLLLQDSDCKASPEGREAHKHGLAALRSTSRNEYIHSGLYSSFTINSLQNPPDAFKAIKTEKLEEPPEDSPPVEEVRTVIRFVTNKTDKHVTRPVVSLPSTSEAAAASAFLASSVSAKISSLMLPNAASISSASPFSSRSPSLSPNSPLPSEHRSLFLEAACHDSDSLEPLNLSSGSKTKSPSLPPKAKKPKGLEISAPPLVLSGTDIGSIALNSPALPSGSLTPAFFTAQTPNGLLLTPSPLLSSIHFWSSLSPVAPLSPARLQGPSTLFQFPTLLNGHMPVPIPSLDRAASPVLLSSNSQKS
As to conditions: protein: recombinant; tags: N-terminal GST; dsDNA, one strand shown. Summed up:
as §1

In another experiment the target is T7, FEV (Homo sapiens, UniProt Q99581 1-238).
T7 sequence: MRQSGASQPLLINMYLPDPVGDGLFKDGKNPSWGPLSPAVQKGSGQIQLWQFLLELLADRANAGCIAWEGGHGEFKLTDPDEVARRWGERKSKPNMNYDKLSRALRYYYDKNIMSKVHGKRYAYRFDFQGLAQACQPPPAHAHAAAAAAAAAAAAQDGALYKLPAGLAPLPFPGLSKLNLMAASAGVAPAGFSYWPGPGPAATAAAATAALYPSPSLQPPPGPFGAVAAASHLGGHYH
As to conditions: protein: recombinant; tags: N-terminal GST; dsDNA, one strand shown. Summed up:
as §1

A further experiment has as its target ETV5 (Homo sapiens, UniProt P41161 1-510). The note with it: protein: recombinant; tags: N-terminal GST; dsDNA, one strand shown. Summed up:
as §1

In the next experiment the target is HSF1 (Homo sapiens, UniProt Q00613 1-529). As to conditions: protein: recombinant; tags: N-terminal GST; chain copies: 3; dsDNA, one strand shown. Summed up: as §1
The next experiment addresses T8, SPIC (Homo sapiens, UniProt Q8N5J4 1-248).
T8 sequence: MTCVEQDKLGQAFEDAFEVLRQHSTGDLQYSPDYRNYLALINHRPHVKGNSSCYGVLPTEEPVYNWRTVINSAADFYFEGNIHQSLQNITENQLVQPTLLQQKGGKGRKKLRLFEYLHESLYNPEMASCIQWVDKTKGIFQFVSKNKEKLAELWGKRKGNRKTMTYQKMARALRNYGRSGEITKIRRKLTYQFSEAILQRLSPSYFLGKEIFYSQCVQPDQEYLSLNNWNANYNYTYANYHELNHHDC
As to conditions: protein: recombinant; tags: N-terminal GST; dsDNA, one strand shown. Summed up:
as §1

For another experiment, the target named is ELF4 (Homo sapiens, UniProt Q99607 1-663). As to conditions: protein: recombinant; tags: N-terminal GST; dsDNA, one strand shown. Summed up: as §1
In another experiment the target is T9, ELK4 (Homo sapiens, UniProt P28324-2 1-405).
T9 sequence: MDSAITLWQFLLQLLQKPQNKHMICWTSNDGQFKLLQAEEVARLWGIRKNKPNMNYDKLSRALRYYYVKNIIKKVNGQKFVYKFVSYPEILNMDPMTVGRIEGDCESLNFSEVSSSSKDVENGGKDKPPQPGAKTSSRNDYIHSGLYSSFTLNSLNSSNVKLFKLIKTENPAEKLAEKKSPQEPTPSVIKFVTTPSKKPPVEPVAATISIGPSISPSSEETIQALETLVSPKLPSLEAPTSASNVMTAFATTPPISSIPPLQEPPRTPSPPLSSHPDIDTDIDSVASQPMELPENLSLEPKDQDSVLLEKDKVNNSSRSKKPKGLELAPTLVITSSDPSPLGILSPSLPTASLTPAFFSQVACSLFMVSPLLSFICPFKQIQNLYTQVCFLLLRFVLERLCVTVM
As to conditions: protein: recombinant; tags: N-terminal GST; dsDNA, one strand shown. Summed up: as §1

For the next experiment, the target named is T10, ETV2 (Homo sapiens, UniProt O00321 1-342).
T10 sequence: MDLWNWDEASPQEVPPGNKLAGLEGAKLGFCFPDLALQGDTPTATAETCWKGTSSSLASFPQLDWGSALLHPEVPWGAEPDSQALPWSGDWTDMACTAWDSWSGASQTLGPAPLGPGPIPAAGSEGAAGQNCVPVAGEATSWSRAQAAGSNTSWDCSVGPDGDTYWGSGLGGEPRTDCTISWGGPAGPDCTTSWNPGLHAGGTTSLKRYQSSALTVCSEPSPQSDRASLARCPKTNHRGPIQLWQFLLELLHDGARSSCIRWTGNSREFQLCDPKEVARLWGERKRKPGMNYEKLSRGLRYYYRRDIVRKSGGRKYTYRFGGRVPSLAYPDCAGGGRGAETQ
The note with it: protein: recombinant; tags: N-terminal GST; dsDNA, one strand shown. Summed up:
as §1

For the next experiment, the target named is T11, ELF3 (Homo sapiens, UniProt P78545 1-371).
T11 sequence: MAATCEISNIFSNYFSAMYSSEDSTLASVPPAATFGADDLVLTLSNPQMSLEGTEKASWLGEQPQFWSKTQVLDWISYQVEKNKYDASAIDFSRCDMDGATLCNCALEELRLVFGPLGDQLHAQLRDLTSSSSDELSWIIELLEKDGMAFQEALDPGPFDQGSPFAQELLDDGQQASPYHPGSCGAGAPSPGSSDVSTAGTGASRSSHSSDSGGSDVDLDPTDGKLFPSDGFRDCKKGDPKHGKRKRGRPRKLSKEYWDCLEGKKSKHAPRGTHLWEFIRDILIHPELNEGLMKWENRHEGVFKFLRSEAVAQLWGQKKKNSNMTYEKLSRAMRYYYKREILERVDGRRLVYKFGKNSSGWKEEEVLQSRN
The note with it: protein: recombinant; tags: N-terminal GST; dsDNA, one strand shown. Summed up:
as §1

Another experiment addresses ETV1 (Homo sapiens, UniProt P50549 1-477). The note with it: protein: recombinant; tags: N-terminal GST; dsDNA, one strand shown. Summed up:
as §1

Sequence of ELF4 (Q99607 whole entry): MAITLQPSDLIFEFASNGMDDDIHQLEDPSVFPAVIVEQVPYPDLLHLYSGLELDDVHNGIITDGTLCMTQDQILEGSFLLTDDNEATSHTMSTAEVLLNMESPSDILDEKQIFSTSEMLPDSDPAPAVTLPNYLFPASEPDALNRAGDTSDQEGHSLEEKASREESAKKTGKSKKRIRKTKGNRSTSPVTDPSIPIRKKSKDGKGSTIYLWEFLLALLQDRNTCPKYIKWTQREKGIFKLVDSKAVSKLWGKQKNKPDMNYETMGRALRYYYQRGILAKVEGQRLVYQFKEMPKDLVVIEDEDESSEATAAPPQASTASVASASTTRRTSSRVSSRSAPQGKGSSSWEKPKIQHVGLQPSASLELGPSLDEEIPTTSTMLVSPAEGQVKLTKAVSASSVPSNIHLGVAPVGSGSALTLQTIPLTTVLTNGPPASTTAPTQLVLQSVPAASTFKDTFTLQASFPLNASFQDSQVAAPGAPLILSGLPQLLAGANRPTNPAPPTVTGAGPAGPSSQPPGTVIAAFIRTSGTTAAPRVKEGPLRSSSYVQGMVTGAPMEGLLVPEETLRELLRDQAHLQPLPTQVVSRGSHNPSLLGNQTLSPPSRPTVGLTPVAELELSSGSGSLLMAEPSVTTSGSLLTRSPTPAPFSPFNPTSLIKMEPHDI
Sequence of ETV5 (P41161 whole entry): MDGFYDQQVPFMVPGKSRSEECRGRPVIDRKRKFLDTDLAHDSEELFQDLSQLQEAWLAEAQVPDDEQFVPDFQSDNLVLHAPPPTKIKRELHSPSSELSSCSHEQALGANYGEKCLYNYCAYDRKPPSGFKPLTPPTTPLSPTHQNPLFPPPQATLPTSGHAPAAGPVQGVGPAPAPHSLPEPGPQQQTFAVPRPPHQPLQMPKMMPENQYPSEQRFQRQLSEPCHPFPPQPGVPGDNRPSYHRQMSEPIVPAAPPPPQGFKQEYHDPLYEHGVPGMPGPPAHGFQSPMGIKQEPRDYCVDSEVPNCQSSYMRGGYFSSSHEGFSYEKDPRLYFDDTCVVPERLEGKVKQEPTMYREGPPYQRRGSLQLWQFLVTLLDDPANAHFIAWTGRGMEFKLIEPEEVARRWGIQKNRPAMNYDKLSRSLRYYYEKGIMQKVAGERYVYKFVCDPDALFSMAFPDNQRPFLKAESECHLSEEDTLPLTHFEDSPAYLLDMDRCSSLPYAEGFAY
Sequence of ELF1 (P32519 whole entry): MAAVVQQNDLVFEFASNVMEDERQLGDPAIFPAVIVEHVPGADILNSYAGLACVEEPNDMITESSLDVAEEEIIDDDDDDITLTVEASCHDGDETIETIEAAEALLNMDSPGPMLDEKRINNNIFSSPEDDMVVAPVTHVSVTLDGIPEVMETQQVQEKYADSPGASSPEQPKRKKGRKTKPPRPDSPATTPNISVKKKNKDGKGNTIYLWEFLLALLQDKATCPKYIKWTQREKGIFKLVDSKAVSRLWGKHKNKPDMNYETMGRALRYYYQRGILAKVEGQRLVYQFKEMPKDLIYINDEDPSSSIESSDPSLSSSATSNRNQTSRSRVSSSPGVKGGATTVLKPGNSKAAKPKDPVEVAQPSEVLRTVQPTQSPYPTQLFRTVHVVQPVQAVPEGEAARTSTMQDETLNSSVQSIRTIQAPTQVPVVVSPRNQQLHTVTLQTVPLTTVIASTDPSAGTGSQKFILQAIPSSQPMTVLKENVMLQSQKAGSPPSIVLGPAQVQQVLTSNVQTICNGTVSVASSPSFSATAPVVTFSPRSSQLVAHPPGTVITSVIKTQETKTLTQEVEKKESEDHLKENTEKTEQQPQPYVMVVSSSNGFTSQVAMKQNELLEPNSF
Sequence of SPIB (Q01892 whole entry): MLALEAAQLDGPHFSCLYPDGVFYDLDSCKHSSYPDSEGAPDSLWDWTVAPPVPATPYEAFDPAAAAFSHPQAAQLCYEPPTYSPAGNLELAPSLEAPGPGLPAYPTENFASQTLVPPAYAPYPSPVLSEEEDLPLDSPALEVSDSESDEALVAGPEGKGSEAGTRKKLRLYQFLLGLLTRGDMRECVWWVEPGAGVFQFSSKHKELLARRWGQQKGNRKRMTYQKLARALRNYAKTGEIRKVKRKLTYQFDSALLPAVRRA
Sequence of ETV1 (P50549 whole entry): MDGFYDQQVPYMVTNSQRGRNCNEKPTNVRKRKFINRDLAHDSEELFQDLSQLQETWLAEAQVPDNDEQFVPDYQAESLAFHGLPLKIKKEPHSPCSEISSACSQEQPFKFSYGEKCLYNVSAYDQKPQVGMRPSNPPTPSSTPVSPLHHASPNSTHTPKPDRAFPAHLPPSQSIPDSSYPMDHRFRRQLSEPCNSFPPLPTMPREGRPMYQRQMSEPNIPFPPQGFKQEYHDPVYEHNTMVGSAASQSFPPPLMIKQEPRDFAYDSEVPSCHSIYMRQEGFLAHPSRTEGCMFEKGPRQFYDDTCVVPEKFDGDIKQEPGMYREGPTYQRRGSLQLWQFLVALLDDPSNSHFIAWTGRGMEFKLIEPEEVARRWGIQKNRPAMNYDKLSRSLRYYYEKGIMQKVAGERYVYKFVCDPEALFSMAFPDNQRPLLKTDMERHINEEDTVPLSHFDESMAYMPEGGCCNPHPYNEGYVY
Sequence of HSF1 (Q00613 whole entry): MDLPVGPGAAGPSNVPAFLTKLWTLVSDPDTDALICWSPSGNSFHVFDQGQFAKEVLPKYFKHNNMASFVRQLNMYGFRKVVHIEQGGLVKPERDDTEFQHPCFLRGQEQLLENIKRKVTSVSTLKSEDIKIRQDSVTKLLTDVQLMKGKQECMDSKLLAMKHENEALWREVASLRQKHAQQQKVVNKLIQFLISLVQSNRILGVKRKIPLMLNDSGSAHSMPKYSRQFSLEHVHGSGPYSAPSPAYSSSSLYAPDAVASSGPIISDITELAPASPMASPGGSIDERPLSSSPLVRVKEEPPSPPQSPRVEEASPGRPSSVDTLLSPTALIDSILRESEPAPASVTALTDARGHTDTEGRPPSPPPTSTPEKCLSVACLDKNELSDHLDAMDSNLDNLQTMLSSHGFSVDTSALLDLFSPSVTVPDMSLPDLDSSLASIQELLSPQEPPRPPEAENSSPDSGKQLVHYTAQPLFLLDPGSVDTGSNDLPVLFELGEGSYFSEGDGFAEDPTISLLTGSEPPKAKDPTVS

As to CGTACA, the binding signal was 1.18 fold enrichment (6-mer frequency, TF over GST control) with FLI1; 1.19 fold enrichment (6-mer frequency, TF over GST control) with ELK1; 1.17 fold enrichment (6-mer frequency, TF over GST control) in the experiment with GABPA; 1.17 fold enrichment (6-mer frequency, TF over GST control) with ERG; 1.26 fold enrichment (6-mer frequency, TF over GST control) in the experiment with ELF1; 1.16 fold enrichment (6-mer frequency, TF over GST control) with EHF. Besides, the binding signal with SPI1 was 1.12 fold enrichment (6-mer frequency, TF over GST control); with SPIB, 1.1 fold enrichment (6-mer frequency, TF over GST control); with ELK3 it was 1.16 fold enrichment (6-mer frequency, TF over GST control); with FEV it was 1.2 fold enrichment (6-mer frequency, TF over GST control); with ETV5, 1.22 fold enrichment (6-mer frequency, TF over GST control); with HSF1, 1.02 fold enrichment (6-mer frequency, TF over GST control). In addition, the binding signal with SPIC was 1.31 fold enrichment (6-mer frequency, TF over GST control); with ELF4, 1.2 fold enrichment (6-mer frequency, TF over GST control); with ELK4 it was 1.24 fold enrichment (6-mer frequency, TF over GST control); with ETV2 it was 1.36 fold enrichment (6-mer frequency, TF over GST control); in the experiment with ELF3 it was 1.27 fold enrichment (6-mer frequency, TF over GST control); with ETV1, 1.13 fold enrichment (6-mer frequency, TF over GST control).
